Counter-ions that a name gives are not always drawn.
Tests used:
Test in all cases: cell proliferation relative to vehicle (% of vehicle); higher = less growth inhibition
Settings in all cases: 72 h
[1] = test system: U2932 TK216-resistant clone 2
Summary of the method: (§1)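 Each of 348 targeted inhibitors was tested at 500 nM or 50 nM for 72 h on U2932 cells, both parental and two clones resistant to an ETS-targeting agent. Readout was by MTT with absorbance read on a Cytation 3. Proliferation appears as percent of proliferating cells relative to vehicle (DMSO).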

[2] = test system: U2932 TK216-resistant clone 3
Summary of the method: as §1

[3] = test system: U2932 parental
Summary of the method: as §1

Structure (SMILES)	cell proliferation ([1]; 50 nM)	cell proliferation ([1]; 500 nM)	cell proliferation ([2]; 50 nM)	cell proliferation ([2]; 500 nM)	cell proliferation ([3]; 50 nM)	cell proliferation ([3]; 500 nM)
Cc1[nH]c2ccccc2c1CCNCc1ccc(/C=C/C(=O)NO)cc1 [Panobinostat (LBH589)]	14.9	4.33	12.9	11.5	9.5	0.518
CC#CC(=O)N1CCC[C@H]1c1nc(-c2ccc(C(=O)Nc3ccccn3)cc2)c2c(N)nccn12	70	64.8	75.8	72.9	77.4	75.6
NC(=O)c1ccc(I)c([N+](=O)[O-])c1 [Iniparib (BSI-201)]	107	98.2	105	103	97	102
O=c1[nH]nc(Sc2ncc([N+](=O)[O-])s2)n1-c1ccc2c(c1)OCCO2	98.1	94.6	102	97.9	100	99.3
CC(C)N(C[C@H]1O[C@@H](n2cnc3c(N)ncnc32)[C@H](O)[C@@H]1O)[C@H]1C[C@@H](CCc2nc3cc(C(C)(C)C)ccc3[nH]2)C1	98.8	91.9	97.2	91.6	101	95.4
CN1CCC(Nc2nc(Nc3ccc(Oc4ccccc4)cc3)c3c(=O)[nH]cc(Br)c3n2)CC1	100	83.1	99.4	83.4	89.6	85.5
O=c1[nH]c(=O)n([C@H]2C[C@H](O)[C@@H](CO)O2)cc1F [Floxuridine]	60.3	37.4	95.2	72.5	73.1	34.2
COc1cc(OCc2cccc(-c3ccccc3)c2C)cc(OC)c1CN1CCCC[C@H]1C(=O)O [PD-1/PD-L1 inhibitor 1]	103	99.6	96.8	104	101	95.3
Cc1ccc(-c2cc(C(F)(F)F)nn2-c2ccc(S(N)(=O)=O)cc2)cc1 [Celecoxib]	99.8	95.6	104	98.7	101	100
FC(F)c1nc2ccccc2n1-c1nc(N2CCOCC2)nc(N2CCOCC2)n1	95.8	42.5	93.6	46	89.9	46.8
O=C1c2c(O)ccc(O)c2C(=O)c2c(NCCNCCO)ccc(NCCNCCO)c21 [Mitoxantrone HCl]	9.19	5.75	14.8	10.6	16.4	7.06
FC(F)(F)c1ccc(/C=C/c2nc(COc3ccc(CCCCn4ccnn4)cc3)co2)cc1 [Mubritinib (TAK 165)]	90.7	61	80.9	63.5	85.6	57.4
Cc1cc(NC(=O)c2cccc(NC(=O)/C=C/CN(C)C)c2)ccc1Nc1nccc(-c2cccnc2)n1	99.5	106	108	116	96.8	103
CC[C@]1(O)C[C@H]2CN(CCc3c([nH]c4ccccc34)[C@@](C(=O)OC)(c3cc4c(cc3OC)N(C=O)[C@H]3[C@@](O)(C(=O)OC)[C@H](OC(C)=O)[C@]5(CC)C=CCN6CC[C@]43[C@@H]65)C2)C1 [Vincristine sulfate]	9.22	10	7.89	9.97	10.4	13.4
Nc1ccccc1NC(=O)c1ccc(CNC(=O)OCc2cccnc2)cc1 [Entinostat (MS-275)]	104	74.8	88.2	66.7	93.2	66.2
CN(C)Cc1ccc(S(=O)(=O)n2ccc(/C=C/C(=O)NO)c2)cc1 [Resminostat]	99.1	93.8	92	90.4	93.4	84.7
CC(C)(C)c1cnc(CSc2cnc(NC(=O)C3CCNCC3)s2)o1	91.1	14.7	77.8	17.2	90.1	12.1
COc1cc2nccc(Oc3ccc(NC(=O)C4(C(=O)Nc5ccc(F)cc5)CC4)cc3)c2cc1OC	102	98	100	106	95.4	99.2

Source: the supplement of paper PMC13172266
